# Measured values published in PubChem BioAssay.
# Active and inactive are the calls of the source.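 How the source made its calls, unless noted: active means fluorescence slope after compound addition differing from the mean of all screened samples at 99.7% confidence, in either direction; inactive means the rest.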
# Key:
# [1] = inhibitors of TNFa-induced NFkB p65 translocation, primary screen, imaging, HUVEC, MLSMR starter and 10KST1 sets (AID 438;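 active means inhibition above 20% together with a positive visual image hit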;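 further: compound added about 3h40 before a 20 min TNFalpha stimulation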;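 on inhibition: signal is the nuclear over cytoplasmic p65 intensity ratio per well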); conditions: HUVEC TNFa-induced p65 nuclear translocation; cell count: measured here: nuclei count (cytotoxicity indicator), at 2.08 µM; inhibition: at 2 µM, stronger effect = higher value, 0% TNFa-plus-vehicle, 100% no-TNFa wells
# [2] = inhibitors of mutant huntingtin aggregation, primary screen, imaging, exon1htt(103Q)mCFP cells, high-content imaging (AID 483;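 active means visual image review flags a hit and inhibition of aggregation exceeds 20%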;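 further: compound exposure lasted 3 days before fixation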;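 on nuclei count: percent of the per-plate median nuclei count of sample wells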); conditions: exon1htt(103Q)mCFP cell line, aggregate imaging, at 2 µM; inhibition of aggregation: stronger effect = higher value; nuclei count: measured here: cell count, toxicity
# [3] = inhibitors of E-selectin induction by TNFa, primary screen, imaging, HUVEC, immunofluorescence, MLSMR starter and 10KST1 sets (AID 487;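 active means visually confirmed hit in the image check and inhibition above 20%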;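 on inhibition: signal is fraction of cell area covered by stained E-selectin grains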;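 on nuclei count: 100% = median nuclei count of all wells on the same plate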); conditions: HUVEC TNFalpha-induced E-selectin immunofluorescence imaging, at 2 µM; inhibition: stronger effect = higher value; nuclei count: measured here: cell number, toxicity
# [4] = target: Voltage-gated potassium channel subunit beta-2 (Rattus norvegicus) (UniProt P62483); assay: KvBeta enzyme negative modulators, primary screen, biochemical, NADPH fluorescence (AID 622;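 active means fluorescence slope higher than the sample average by over 3 SD, cut at about -0.22 in these data, passing the limit was not always enough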;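 further: slope of raw intensity against log time taken from 70 to 1610 s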); conditions: recombinant KvBeta, 4-cyanobenzaldehyde reduction, at 10 µM, stronger effect = higher value
# Sequence of Voltage-gated potassium channel subunit beta-2 (Rattus norvegicus) (P62483 whole entry, looked up): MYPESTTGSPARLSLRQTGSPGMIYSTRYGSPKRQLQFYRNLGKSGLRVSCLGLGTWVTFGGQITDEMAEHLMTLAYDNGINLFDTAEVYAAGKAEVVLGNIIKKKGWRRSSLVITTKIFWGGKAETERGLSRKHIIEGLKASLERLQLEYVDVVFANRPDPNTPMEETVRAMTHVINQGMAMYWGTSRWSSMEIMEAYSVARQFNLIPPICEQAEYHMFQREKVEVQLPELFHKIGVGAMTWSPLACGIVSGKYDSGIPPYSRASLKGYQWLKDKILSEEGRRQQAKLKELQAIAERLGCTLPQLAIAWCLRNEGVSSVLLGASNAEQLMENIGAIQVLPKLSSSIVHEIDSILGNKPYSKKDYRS
# [5] = target: Voltage-gated potassium channel subunit beta-2 (Rattus norvegicus) (UniProt P62483); assay: KvBeta positive modulators, primary screen, biochemical, NADPH fluorescence (AID 623;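 active means NADPH fluorescence slope more negative than the mean of all samples by about 3 SD, 99.7% confidence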;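 further: fluorescence intensity change per second fitted from 20 to 320 s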); conditions: Recombinant KvBeta, NADPH fluorescence decrease slope, 10 min; at 10 µM; stronger effect = lower value
# [6] = target: Alpha-2C adrenergic receptor (Homo sapiens) (UniProt P18825); assay: modulators of alpha2C/GIRK thallium flux, primary screen, cell-based, HEK293 alpha2C/GIRK1/2 (AID 624); conditions: thallium flux BTC fluorescence, at 10 µM, actives lie on both sides;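 further: slope of fluorescence ratio to pre-addition baseline per second over 15 to 24 s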
# Sequence of Alpha-2C adrenergic receptor (Homo sapiens) (P18825 whole entry, looked up): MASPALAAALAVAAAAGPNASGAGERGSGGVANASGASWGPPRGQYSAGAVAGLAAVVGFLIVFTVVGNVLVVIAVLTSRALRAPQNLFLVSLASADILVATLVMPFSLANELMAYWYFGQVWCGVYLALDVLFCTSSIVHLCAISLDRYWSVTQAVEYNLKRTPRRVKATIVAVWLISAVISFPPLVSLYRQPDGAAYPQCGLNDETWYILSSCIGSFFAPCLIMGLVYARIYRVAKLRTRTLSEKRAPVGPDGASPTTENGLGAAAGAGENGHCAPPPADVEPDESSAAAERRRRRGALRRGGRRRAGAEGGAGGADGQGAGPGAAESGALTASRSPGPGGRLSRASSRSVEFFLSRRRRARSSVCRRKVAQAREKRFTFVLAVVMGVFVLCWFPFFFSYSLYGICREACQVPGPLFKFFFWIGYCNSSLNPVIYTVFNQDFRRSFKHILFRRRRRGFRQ
# [7] = inhibitors of Sendai virus-induced IRF3 signaling, primary screen, TLR/RLR signaling modifier project, cell-based, Sendai virus stimulus, luciferase, 10K MLSCN set (AID 602276;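 active means inhibition at or above 50% at 10 µM; inactive means inhibition below 50%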;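 further: firefly luciferase from ISG56 promoter only with Renilla not read in this screen; 0% = Sendai virus plus DMSO and 100% = medium plus DMSO without virus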); conditions: HEK293 RL24 IRF3 luciferase reporter, at 10 µM, stronger effect = higher value
# [8] = inhibitors of poly I:C-induced TLR3 signaling, primary screen, cell-based, poly I:C stimulus, luciferase, 10K MLSCN set (AID 602277;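 active means inhibition of the reporter signal at or above 50%; inactive means inhibition below 50%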); conditions: HEK293-TLR3 RL24 IRF3 luciferase reporter, at 10 µM, stronger effect = higher value
Structure (SMILES),cell count [1],inhibition [1],inhibition of aggregation [2],nuclei count [2] [%],inhibition [3],nuclei count [3] [%],fluorescence slope [4],NADPH fluorescence slope [5],slope [6],inhibition [7],inhibition [8]
O=C(c1ncn[nH]1)N1CCN(c2nc(-c3ccccc3)cs2)CC1,397,2.5% (inactive),2.5% (inactive),68.1,22.4% (inactive),111,-0.387 (inactive),-4.6e-06 (inactive),0.00549 (inactive),-1.81% (inactive),-36.8% (inactive)
COc1ccc(Cn2nnnc2C(c2ccccc2OC)N2CCC(C(N)=O)CC2)cc1 (stereo not drawn),315,4.4% (inactive),6.9% (inactive),74.4,-39.5% (inactive),114,-0.604 (inactive),-4.2e-05 (inactive),0.00453 (inactive),10.7% (inactive),25.5% (inactive)
COc1ccccc1NC(=O)CSc1nnc(-c2ccncc2)n1CC1CCCO1 (stereo not drawn),626,20.6% (inactive),-8.1% (inactive),92.8,25.2% (inactive),100,-0.462 (inactive),-1.1e-06 (inactive),0.00619 (inactive),14.4% (inactive),98.5% (active)
O=S(=O)(NCC(c1cccnc1)N1CCN(c2ccccc2)CC1)c1cc(F)ccc1F (stereo not drawn),524,-6.2% (inactive),9% (inactive),51.3,-75.8% (inactive),115,-0.508 (inactive),5.2e-05 (inactive),0.00657 (inactive),21.7% (inactive),20.8% (inactive)
CCn1cc(C(=O)O)c(=O)c2cc(F)c(N3CCN(C(=O)Nc4ccccc4)CC3)cc21,676,-14% (inactive),27.3% (inactive),68.8,-42.9% (inactive),101,-0.498 (inactive),-8.3e-06 (inactive),0.00493 (inactive),8.6% (inactive),10.7% (inactive)
Oc1ccccc1-c1nnc(COc2ccc(Cl)cc2Cl)o1,766,-8.5% (inactive),-1.7% (inactive),127,-23.4% (inactive),113,-0.54 (inactive),-2.9e-05 (inactive),0.00718 (inactive),-0.185% (inactive),-1.08% (inactive)
CC(C)c1ccc(S(=O)(=O)N2CCN(CCC(=O)Nc3ccc(N(C)C)cc3)CC2)cc1,412,-1.6% (inactive),20% (inactive),91.6,-15.3% (inactive),89.3,-0.397 (inactive),-2.3e-05 (inactive),0.00369 (inactive),9.08% (inactive),20% (inactive)
CC1CCCCN1C(=O)Cn1nnc(-c2cccnc2)n1 (stereo not drawn),493,8% (inactive),-12% (inactive),93.1,-23.4% (inactive),95.3,-0.485 (inactive),-4.8e-05 (inactive),0.00445 (inactive),9.95% (inactive),16.3% (inactive)
CN(CCCNC(=O)c1cn(C)c2ccc(S(=O)(=O)N(C)C)cc2c1=O)c1ccccc1,596,-4.5% (inactive),-18.9% (inactive),37.6,39.4% (inactive),94.2,-0.582 (inactive),-7.6e-06 (inactive),0.00499 (inactive),15.4% (inactive),7.91% (inactive)
Cc1nc(NC(=O)c2csc3ccccc23)sc1C,386,-2.7% (inactive),-3.7% (inactive),103,-38.1% (inactive),117,-0.504 (inactive),-5.5e-05 (inactive),0.00508 (inactive),-31.4% (inactive),-86.4% (inactive)
CCC(=O)Nc1c2c(nn1-c1ccccc1C)CSC2,592,8.9% (inactive),-2.1% (inactive),114,31.2% (inactive),99.7,-0.614 (inactive),-1.7e-05 (inactive),0.00682 (inactive),14.2% (inactive),21.4% (inactive)
c1ccc(Cn2ncc3c2ncn2c(-c4ccncc4)nnc32)cc1,430,-10.4% (inactive),-7.2% (inactive),117,-36% (inactive),98.3,-0.517 (inactive),-1.5e-05 (inactive),0.00557 (inactive),-13.1% (inactive),-7.97% (inactive)
CCOc1ccccc1C(=O)NCc1ccc2c(c1)OCO2,414,1.1% (inactive),-12.2% (inactive),98.8,-18.7% (inactive),94.7,-0.388 (inactive),-3.6e-05 (inactive),0.00485 (inactive),10.4% (inactive),-6.17% (inactive)
CCCCOc1ccc(N(CC(=O)NC2CCCC2)C(=O)CCC(=O)Nc2ccccn2)cc1,582,-1.5% (inactive),-1.9% (inactive),94,-7.6% (inactive),101,-0.416 (inactive),1.8e-06 (inactive),0.00642 (inactive),15.8% (inactive),28.8% (inactive)
Cc1ccc(Cl)cc1N1CCN(C(=O)CN2C(=O)c3cccc4cccc2c34)CC1,771,-7.2% (inactive),-2.2% (inactive),89.4,-11.6% (inactive),101,-0.341 (inactive),4.7e-06 (inactive),0.0104 (active),9.95% (inactive),8.22% (inactive)
Cc1cccc(N2C(=O)CC(N(C(=O)c3ccco3)c3cccc(C)c3)C2=O)c1 (stereo not drawn),641,-9.3% (inactive),-5.2% (inactive),99,-156% (inactive),102,-0.504 (inactive),-5.1e-05 (inactive),0.00488 (inactive),13.6% (inactive),19% (inactive)
CCOP(=O)(c1ccc(N(C)C)cc1)C(O)c1ccccc1OC (stereo not drawn),728,-5.5% (inactive),-2.8% (inactive),113,-31.9% (inactive),116,-0.387 (inactive),4.7e-05 (inactive),0.00598 (inactive),1.78% (inactive),10.6% (inactive)
CCOC(=O)N1CCN(c2c(NCCN(C)Cc3ccccc3)c(=O)c2=O)CC1,578,-2% (inactive),9.3% (inactive),105,-62.3% (inactive),124,-0.492 (inactive),-1.8e-05 (inactive),0.00728 (inactive),1.64% (inactive),6.95% (inactive)
Cc1cc2nc(C3CCN(CC4COc5ccccc5O4)CC3)[nH]c2cc1C (stereo not drawn),746,-8.3% (inactive),-2.5% (inactive),92,-56.9% (inactive),107,-0.433 (inactive),-1.9e-05 (inactive),0.00449 (inactive),-0.371% (inactive),-21.4% (inactive)
COc1cc2nc(SCC(=O)NC3CC3)n(CCC3=CCCCC3)c(=O)c2cc1OC,688,-4% (inactive),0.8% (inactive),101,-35.1% (inactive),108,-0.427 (inactive),-4e-06 (inactive),0.00342 (inactive),14.1% (inactive),24.7% (inactive)
CCn1nnc(NC(=O)c2ccccc2Br)n1,229,10.3% (inactive),6.4% (inactive),66,12.4% (inactive),95.4,-0.385 (inactive),-5.5e-05 (inactive),0.00604 (inactive),-19.8% (inactive),-39.6% (inactive)
Cc1cc(NCCN2CCCCC2)n2c(nc3ccccc32)c1C#N,624,-10.5% (inactive),-3.2% (inactive),61.6,-2% (inactive),134,-0.526 (inactive),-4.4e-05 (inactive),0.0039 (inactive),10.4% (inactive),21.6% (inactive)
CC1CCC2C(C1)c1sc(=O)[nH]c1SC2(C)C (stereo not drawn),815,-7.3% (inactive),16.6% (inactive),98.3,-18.7% (inactive),116,-0.365 (inactive),2e-05 (inactive),0.00605 (inactive),-1.58% (inactive),10.1% (inactive)
Cn1cc(C(=O)c2ccc(F)cc2)cc1-c1nc2ccccc2n1C,357,-6.3% (inactive),23.1% (inactive),86.8,5.7% (inactive),83,-0.59 (inactive),-4.1e-05 (inactive),0.0041 (inactive),3.11% (inactive),-17.9% (inactive)
O=C(CSc1nnc2ncccn12)N1CCCCCC1,673,26.6% (active),8.3% (inactive),106,-9.5% (inactive),82.7,-0.475 (inactive),-0.000211 (inactive),0.00529 (inactive),4.98% (inactive),99.3% (active)
CCOc1ccc(C(=O)CN2CCN(S(=O)(=O)c3ccc(OC)cc3)CC2)cc1,599,-2.9% (inactive),-3.6% (inactive),106,-29.2% (inactive),92.2,-0.391 (inactive),-4.7e-05 (inactive),0.00338 (inactive),-2.61% (inactive),21.2% (inactive)
CCCn1cc(SCC(N)=O)c2ccccc21,743,-8% (inactive),-1.3% (inactive),107,-33.9% (inactive),113,-0.382 (inactive),-6.4e-06 (inactive),0.00614 (inactive),13.5% (inactive),27.7% (inactive)
Cc1ccc2c(CNCc3ccco3)cc(=O)oc2c1,712,7.3% (inactive),21.5% (inactive),87.6,-10.2% (inactive),96.6,-0.519 (inactive),-1.9e-05 (inactive),0.00495 (inactive),-18.6% (inactive),-70.4% (inactive)
